Shown is part of a subset that was picked to be rich in hits.
DAT uptake mod: human DAT dopamine uptake with cocaine, either direction; Q01959; LLC-PK1 hDAT cells, [14C]-dopamine uptake with cocaine IC80; actives deviate in either direction; B-score at 10 µM; actives 1.3% (n = 110,000);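 active means Z score or B-score, a plate-position-corrected score, falls beyond the plate's 99.7% confidence bounds, in either direction; inactive means both scores lie inside the 99.7% bounds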;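 further: scored against the spread of the other compound wells on the same plate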
EphB4 ephrin blk: antagonists of human EphB4-ephrin-B2 interaction; actives 0.15% (n = 97,000); AID 720; inhibition, % at 7 µM; EphB4 LBD / TNYL-RAW-Alexa532 peptide, fluorescence polarization; P54760;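 active means inhibition above the screen-wide mean inhibition plus 3 SD, cut at about 15% in these data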;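 further: 0% = DMSO wells and 100% = excess unlabeled TNYL-RAW peptide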
D1 allo mod: D1 dopamine receptor (human) allosteric modulation; actives 5.9% (n = 58,000); B-score at 10 µM; P21728; HEK293 D1, CRE-luciferase, dopamine EC30 potentiation; actives deviate in either direction; AID 641;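 active means luminescence count or its row- and column-corrected plate score outside the 99.7% band of the plate's sample wells, on either side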
Target sequence (P21728 whole entry, looked up): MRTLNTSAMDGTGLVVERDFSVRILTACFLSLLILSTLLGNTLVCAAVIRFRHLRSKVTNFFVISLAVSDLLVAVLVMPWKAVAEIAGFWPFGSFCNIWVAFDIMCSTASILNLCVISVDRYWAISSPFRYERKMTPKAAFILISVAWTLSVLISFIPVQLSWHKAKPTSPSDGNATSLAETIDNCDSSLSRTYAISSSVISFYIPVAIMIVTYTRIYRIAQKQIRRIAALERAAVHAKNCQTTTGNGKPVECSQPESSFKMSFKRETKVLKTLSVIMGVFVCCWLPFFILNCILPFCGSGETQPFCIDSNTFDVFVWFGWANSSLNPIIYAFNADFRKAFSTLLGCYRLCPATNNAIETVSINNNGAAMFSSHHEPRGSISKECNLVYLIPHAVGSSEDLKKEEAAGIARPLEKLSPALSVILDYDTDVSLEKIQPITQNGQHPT
The depositor's hits bear a star; . = not tested or not shown.

SMILES	DAT uptake mod	EphB4 ephrin blk	D1 allo mod
CCn1c2ccccc2c2cc(NC(=O)CSc3nnc(-c4ccc(OC)c(OC)c4)n3N)ccc21	-0.058	-1	.
CCOC(=O)C(C)Sc1nc2c(cnn2-c2ccc(C)cc2)c(=O)[nH]1 (centres undefined)	-0.15	5	1
Cc1cc(-c2nnc3n2N=C(c2ccc(-c4ccccc4)cc2)CS3)n[nH]1	0.77	1	-0.3
CC(O)CNc1nc2ccccc2n1-c1ncnc2sc3c(c12)CCC3 (centres undefined)	2.8*	0	0.44
CCOC(=O)N1CCN(c2nc(SC)nc3sc4c(c23)CC(C)(C)OC4)CC1	-0.82	.	-0.2
COc1cccc2c3c(c(C)nc12)CC(C)O3 (centres undefined)	-0.23	-9	-3.4*
O=C(c1ccc2c3n(nc2c1)-c1ccccc1CO3)N1CCCCC1	2.6*	.	.
CCC[C@@H]1CCCO[C@@](C(=O)NCc2ccccn2)(C(F)(F)F)C1	-0.12	.	.
CN(C)C=NCCn1c(N2CCOCC2)nc2c1c(=O)n(C)c(=O)n2C	-0.87	.	-3.8*
CN1CCN(/C=N/c2c(C#N)cnn2Cc2ccccc2)CC1	0.73	1	-1
Cc1cccc2cc(CN(CC3CCCO3)S(=O)(=O)c3ccccc3)c3nnnn3c12 (centres undefined)	.	.	0.083
O=C(COc1ccc(S(=O)(=O)N2CCc3ccccc32)cc1Cl)NCc1ccccn1	2.2*	4	0.28
Cc1ccccc1-n1c(SCC(N)=O)nc2sc(-c3ccccc3)cc2c1=O	3*	0	.
COc1ccc(C2C(C#N)=C(N)OC3=C2C(=O)CC(C)(C)C3)c(OC)c1OC (centres undefined)	-0.61	.	-4
O=c1[nH]c2ccc(S(=O)(=O)Nc3ccc(-c4nnc5n4CCCCC5)cc3)cc2o1	-0.67	0	-5*
CCN1C(=S)SC(=O)C1=C1C=C(C)N(CCO)C(C)=C1	-0.48	.	0.055
COc1nc(NCCc2ccc(OC)c(OC)c2)nc(OC)n1	0.69	3	2
Cc1ccn2c(C(=O)c3ccc(Cl)cc3)cnc2c1	-0.54	-1	.
Cc1ccc(-c2csc(NC(CO)c3nc4ccccc4n3CCOCCO)n2)cc1 (centres undefined)	2.8*	.	.
CCCc1nn(C)c2c1C(c1cccnc1)C(C#N)=C(N)O2 (centres undefined)	-0.89	4	.
Cc1ccc(S(=O)(=O)Cc2ccc(C(=O)NCCCN3CCCC3=O)o2)cc1	0.31	6	-3.3*
CCOC(=O)c1sc(NC(=O)c2cc(-c3ccccc3)nc3ccccc23)c(C#N)c1C	-0.23	11	.
COc1cc(-c2nnc(-c3cccnc3)o2)cc(OC)c1OC	0.35	6	1.5
COc1ccc(-c2cn3c4c(sc3n2)CCCC4)cc1	1.8	-2	-5*
COc1ccc(-c2nn3c(-c4cccc(C)c4)nnc3s2)cc1OC	-0.26	-3	17*
SMILES	DAT uptake mod	EphB4 ephrin blk	D1 allo mod
O=C(NCc1ccncc1)C1CCCCC1	-8*	5	.
COc1ccc(C(NC(C)=O)c2ccc3cccnc3c2O)c(OC)c1 (centres undefined)	1*	.	1.9
CCOC(=O)c1nc(N2CCN(C(=O)OCC)CC2)c2c3c(sc2n1)CCCC3	3.2*	-5	.
COC(=O)c1c(NC(=O)CSc2n[nH]c(N)n2)sc(C)c1C	-1.3	-5	1.5
C=CCn1c(C)cc(C(=O)COc2ncnc3sccc23)c1C	0.7	1	-4.5*
O=C(Nn1c(=O)[nH]c2ccccc2c1=O)c1ccco1	0.062	4	.
O=C(O)c1ccc(CSc2n[nH]c(-c3ccco3)n2)cc1	-0.62	15*	0.06
CCOC(=O)c1cnc(-n2nc(C)cc2C)nc1NCCc1ccccc1	2	6	1
CCn1nc(NS(=O)(=O)c2ccccc2)c2cc3cccc(C)c3nc21	-0.024	3	-0.073
CC1(C)Cc2nc3sc4c(=O)n(CC(=O)NCc5ccccc5)cnc4c3cc2CO1	-2.9*	4	.
CCOc1ccc(S(=O)(=O)N2CCN(c3ccccc3OC)CC2)c2cccnc12	-0.021	-3	.
O=C(c1ccc(CSCc2ccccc2F)o1)N1CCN(c2ccc(N3CCOCC3)nn2)CC1	3.4*	.	0.32
COC(=O)c1c(NC(=O)C2(C)Cc3ccccc3C(=O)O2)sc2c1CCCC2 (centres undefined)	0.17	-2	.
CC1CCCCC1NS(=O)(=O)c1ccc(S(=O)(=O)NCc2ccncc2)cc1 (centres undefined)	-0.031	3	-1.5
COc1ccccc1/C=N/NC(=O)CC(=O)Nc1ccc(Cl)c(Cl)c1	-0.0084	3	.
COc1cccc(-n2nnc3c(=O)n(CC(=O)Nc4ccccc4C)cnc32)c1	0.28	.	.
COc1ccccc1C(=O)N/C(=C\c1ccc(Br)cc1)C(=O)NCCO	0.3	-2	.
CCOc1ccc(N2C(=O)CS/C2=N/NC(=O)COc2ccc3ccccc3c2)cc1	2.4*	-4	.
O=C(COc1ccccc1Cl)N1CCN(c2ccc([N+](=O)[O-])c(N3CCOCC3)c2)CC1	1.7	-6	.
Cc1cc2nc(CCN(C(=S)NCC(C)C)C3CCCC3)[nH]c2cc1C	2.7*	-4	.
CCOC(=O)CCCCCNC(=O)c1ccc(F)cc1F	-0.036	.	.
Cc1ccc2cc(CN(CC3CCCO3)S(=O)(=O)c3c(C)ccc4nsnc34)c(=O)[nH]c2c1 (centres undefined)	-0.17	1	-0.06
Brc1ccc2c(c1)c1nc3ccccc3nc1n2CCN1CCOCC1	.	.	4.3*
Cc1cc(Br)cn2ccnc12	.	-4	.
O=C(Nc1nc(-c2nc3ccccc3s2)cs1)C1CC1	0.76	.	-3.4*
SMILES	DAT uptake mod	EphB4 ephrin blk	D1 allo mod
CC(=O)Nc1ccc(N2CCN(C(=O)c3cccs3)CC2)cc1	-8.2*	.	0.011
CC(C)Sc1nc2c(cnn2-c2ccc(F)cc2)c(=O)[nH]1	-0.65	1	.
Cc1ccc(-n2ncc(C#N)c2/N=C/N2CCN(C)CC2)cc1	0.23	-3	0.00058
O=c1[nH]c(SCc2nc3c(cnn3-c3ccccc3)c(=O)[nH]2)nc2ccccc12	0.48	-2	.
CCN(CC)C(=O)/C(=C\c1ccc(Br)cc1)NC(=O)c1ccccc1OC	15*	7	.
NC(=O)c1ccc(Br)c(S(=O)(=O)N2CCCCC2)c1	2	7	1.3
CCOC(=O)CSc1nc2cc(C)ccc2cc1C#N	-0.0027	0	-1
O=C(/C=C/Nc1ccccc1)c1ccccc1	.	4	.
Cc1cccc(-n2ncc3c(NCCc4ccc(S(N)(=O)=O)cc4)ncnc32)c1	0.65	-5	-6.9*
Cc1ccc(C)c(CN2CCNC2=O)c1	0.39	-2	0.024
O=C1NCC2=C1C(c1ccc(Br)cc1)Nc1ccccc1N2 (centres undefined)	-0.044	-1	-0.76
CC1CCc2cc(F)ccc2N1C(=O)C1(C)CC1(Cl)Cl (centres undefined)	0.85	-4	.
Oc1ccc(N2CCN(C(=S)NCCc3ccccc3)CC2)cc1	-0.15	-2	.
CC1(C)Cc2c(C#N)c(N3CCN(C(=O)c4ccco4)CC3)nc(Cc3ccccc3)c2CO1	0.85	7	.
O=C(CSc1nnc(-c2cccs2)n1Cc1ccccc1)NCc1ccc2c(c1)OCO2	2.1	-8	.

From PubChem BioAssay
